Laboratory results: PubChem BioAssay AID493100 (Broad Institute, 2011)
Potency and affinity values are given separately. Records with an inconclusive call do not appear.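 Rule for the calls: active = decreasing signal in every run, fitted half-effect dose at most ten times the top valid dose; inconclusive = runs disagree, weak flat effect, or poor curve fit; inactive = every run inactive, signal rises included.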

assay: blockers of SFLLRN-triggered platelet ATP secretion – cell-based, human platelets, luminescence, dry powder, dose response (AID 493100); conditions: SFLLRN-induced ATP dense granule secretion; series mostly up to 35 µM; activity change, negative = inhibition: at the top concentration

Activity change, negative = inhibition, inactive:
CC(=O)N/N=C(\C)c1ccc(NC(=O)C2CC2)cc1 -2.3%
CCCC(=O)Nc1cccc(NC(=O)c2ccc(Cl)cc2)c1 1.1%
CCCC(=O)Nc1cccc(NC(=O)c2ccc(C)cc2)c1 -4.26%
CC(=O)Nc1c(C#N)c(-c2ccccc2)c(C#N)c(=O)n1-c1ccc(C)cc1 2.86%
CC(=O)Nc1cccc(NC(=O)c2cccc(Cl)c2)c1 -16.2%
CC(=O)Nc1cccc(NC(=O)c2ccccc2Cl)c1 -10.5%
O=C(Nc1cccc(NC(=O)c2ccccc2Cl)c1)c1ccco1 -5.54%
CCCC(=O)Nc1cccc(NC(=O)c2ccc(OC)cc2)c1 -16.3%
CCCC(=O)Nc1cccc(NC(=O)c2ccc(F)cc2)c1 -5.49%
O=C(Nc1cccc(NC(=O)c2ccccc2Br)c1)c1ccccc1 -19.6%
CCCC(=O)Nc1cccc(NC(=O)c2cccc(S(C)(=O)=O)c2)c1 -7.48%
CCCC(=O)Nc1cccc(NC(=O)c2cccc([N+](=O)[O-])c2)c1 -9.94%
CCCC(=O)Nc1cccc(NC(=O)c2cccnc2)c1 -1.9%
C/C(=N\NC(=O)c1ccccc1)c1ccc(NC(=O)C(F)(F)F)cc1 2.81%
CCCC(=O)Nc1cccc(NC(=O)c2cccc(Oc3ccccc3)c2)c1 -0.033%
C/C(=N\NC(=O)C1CCCC1)c1ccc(Cl)cc1 -1.57%
CCCC(=O)Nc1cccc(NC(=O)c2ccc(S(C)(=O)=O)cc2)c1 0.039%
CC(=O)Nc1ccc(/C=N/NC(=O)CC2CCCCC2)cc1 -15.4%
CCCC(=O)Nc1cccc(NC(=O)c2ccco2)c1 -14.2%
CCCC(=O)Nc1cccc(NC(=O)c2cccc(-c3ccccc3)c2)c1 -4.16%
O=Cc1ccc(NC(=O)C(F)(F)F)cc1 -3.78%
CCCC(=O)Nc1cccc(NC(=O)c2cnc3ccccc3c2)c1 -1.45%
CCCC(=O)Nc1cccc(NC(=O)c2ccc(C(F)(F)F)cc2)c1 -9.62%
CCCCC(=O)Nc1cccc(NC(=O)c2ccccc2Br)c1 -0.702%
CCCC(=O)Nc1cccc(NC(=O)c2ccccc2OC)c1 -17.9%
CC(=O)c1ccc(NC(=O)C(F)(F)F)cc1 4.41%
NNC(=O)C1CCCC1 4.1%
